# PubChem BioAssay (NCATS)
# Records with an inconclusive call do not appear. A number with no mark means an inactive call. Activity calls are given as the source filed them. Calls follow the shape of the dose curve; as a rule, active = well fitted activation curve with a large enough effect; inconclusive = small, poorly fitted or top-dose-only effect; inactive = no such curve, though single readings can be large or run the other way.
# Assay: qHTS for activators of Nrf2/ARE signaling pathway screened against the NCATS CANVASS Library (AID 1347391); also: nearly all actives have a fitted effect of over 60% in size; as to activation: 0% is about no effect
# Conditions: ARE-bla HepG2, beta-lactamase reporter, 16 h; series mostly up to 46.1 µM; activation: at the top concentration
# Excerpt: Natural products and their derivatives continue to be wellsprings of nascent therapeutic potential. However, many laboratories have limited resources for biological evaluation, leaving their previously isolated or synthesized compounds largely or completely untested. To address this issue, the Canvass library of natural products was assembled (https://tripod.nih.gov/canvass), in collaboration with academic and industry researchers, for quantitative high-throughput screening (qHTS) across a diverse set of cell-based and biochemical assays. The pure (>85% purity by liquid chromatography/mass spectrometry [LC/MS]) Canvass library of 346 natural products were submitted by 45 academic laboratories and companies around the world. We collected pure natural products to circumvent deconvolution and structure elucidation due to time and resource limitations. The library was formatted into 1536-well plates and evaluated in 50 qHTS (in an 11-pnt concentration series) bioassays with broad scope of disease-relevant mechanisms. The resulting data set from 50 different assays was then systematically analyzed to identify overall trends and specific natural products with interesting biological activities. Reported herein are the results of each individual qHTS and their corresponding assay protocol. This assay measures the activation of the Nrf2/ARE signaling pathway in cells using a beta-lactamase reporter gene. The ARE-bla HepG2 assay (Invitrogen) can detect the up-regulation of the antioxidant response element (ARE) signaling pathway and may be useful for the identification of chemicals that induce oxidative stress. National Center for Advancing Translational Sciences (NCATS), Rockville, MD National Institute of Health (NIH), Bethesda, Maryland
# Nrf2/ARE-screen assay protocol: 1. In a white-solid bottom 1536-well plate, 5 uL of ARE-bla HepG2 cell suspension was dispensed using a Multidrop Combi (Thermo Fisher Scientific) at a final concentration of 2000 cells / well. 2. The assay plates were incubated for 5 hours at 37C, 5% CO2. 3. 23 nL of compounds (in DMSO; columns 5-48), vehicle control DMSO, and positive control were pin transferred into the assay plates using the Kalypsis pin tool (Wako USA) equipped with a 1536-well pin heads. This yields a final CANVASS compound concentration of 0.4 nM - 95 uM. 4. The assay plates were incubated for 16 hours at 37C, 5% CO2. 5. After compound treatment, 1 uL per well of CCF4 dye detection reagent was added using the BioRAPTR dispenser. 6. The assay plates were incubated for 2 hours at room temperature. 7. Fluorescence readout was obtained using the Envision plate reader (PerkinElmer) using a 405 nm excitation and 460 nm and 530 nm emission filters. 8. To evaluate cell viability, 4 uL of CellTiter-Glo was added to each wells using the BioRAPTR dispenser followed by a 30 min room temperature incubation. 9. Luminescence was measured using the ViewLux plate reader with clear emission filter and 2x binning, 1 sec exposure settings.
# Potency is read from the fitted curve at half-maximal effect.
SMILES,activation,Potency
CCC[C@H]1CC[C@H]2[C@H](C)CCC[C@H]2N1,6.98%,–
CO[C@H](c1ccccc1)[C@H]1NC(=O)C(C)NC(=O)C(C[C@@H](C)CO)N(C)C(=O)[C@@H](C(O)c2cn(C(C)(C)C3CO3)c3ccccc23)NC(=O)C(C(C)C=C(C)C)NC(=O)C(CC(C)C)N(C)C(=O)C(C(C)C)NC1=O (stereo not given in full),16.5% [at 27.5 µM],–
CCC(=O)CCCCC[C@@H]1NC(=O)[C@H]2CCCCN2C(=O)[C@H]([C@@H](C)CC)NC(=O)[C@H](Cc2cn(OC)c3ccccc23)NC1=O,-43.4%,–
NCCc1ccccc1,12%,–
COC(=O)C1=C2Nc3ccccc3[C@@]23CCN2CC(C(C)=O)C1C[C@H]23 (stereo not given in full),19.3%,–
CC[C@@H]1CN2CC[C@@]3(O)C(=Nc4cccc(OC)c43)[C@@H]2C[C@@H]1/C(=C\OC)C(=O)OC,28.6%,–
CNCCc1ccc(O)cc1,2.53%,–
c1ccc2c3c([nH]c2c1)CNCC3,15.9%,–
CN(C)Cc1c[nH]c2ccccc12,10.2%,–
CNCCc1ccccc1,2.21%,–
CN1C(=O)[C@]23CC4C(C)(C)[C@@]5(C[C@@]41CN2CC[C@@]3(C)O)C(=O)Nc1c5ccc2c1OC=CC(C)(C)O2 (stereo not given in full),13.7%,–
CC[N@@+]1([O-])C[C@]2(C)CC[C@@H](O)[C@@]34C5C[C@H]6CC[C@@]5(C(C[C@H]23)C41)[C@H](O)[C@@]6(O)CO (stereo not given in full),5.37%,–
CNCCc1c[nH]c2ccccc12,11.2%,–
CC1=CC2CC[C@@H]3[C@@H](C)C[C@H](C)[C@@H](C1)N23 (stereo not given in full),5.24%,–
CO[C@@H](/C=C/CC/C=C/C(=O)O)[C@@H](O)[C@H](C)/C=C(\C)[C@@H](O)[C@H](C)C(=O)CCCC1CC(=O)NC(=O)C1,8.41%,–
C/C=C1/CN2CC[C@]34C(=Nc5ccccc53)[C@@H]2C[C@@H]1[C@H]4C(=O)OC,7.21% [at 91.4 µM],–
CCCC[C@@H]1CC[C@H]2CCCC(CCC)N12 (stereo not given in full),15.5%,–
CC1=CC(=O)C2=C(C)C[C@H](O)[C@@H]3[C@H](OC(=O)[C@@H]3C)[C@@H]12,–,13.2 µM (active)
C=C1[C@@H](C)[C@H]2[C@H](Cc3ccccc3)NC(=O)[C@]23OC(=O)/C=C/[C@H](O)CCC[C@@H](C)C/C=C/[C@H]3[C@@H]1O,-8.25%,–
CCN1C[C@]2(C)CC[C@@H](O)[C@]34C1[C@H](C[C@H]23)C12CCC(CC14)[C@](O)(CO)[C@H]2O (stereo not given in full),7.78%,–
CCN1C[C@]2(C)CC[C@H](O)[C@]34C1C(C[C@H]23)[C@@]12CC[C@H](CC14)[C@](O)(COC(=O)c1ccc(OC)c(OC)c1)[C@H]2O (stereo not given in full),6.2%,–
CCCCC[C@@H]1OC(=O)[C@@H](C)N(C)C(=O)[C@H](CCCCC)OC(=O)C(C)N(C)C(=O)[C@H](CCCCC)OC(=O)[C@@H](C)N(C)C(=O)[C@H](CCCCC)OC(=O)C(C)N(C)C1=O (stereo not given in full),-28.4%,–
O=C(c1ccccc1O)c1[nH]c(Cl)c(Cl)c1-n1c(C(=O)c2ccccc2O)cc(Cl)c1Cl,-33.3%,–
CC(=O)N[C@H]1CCN2CCC[C@H]12,-0.856% [at 103 µM],–
CO[C@@H](/C=C/CC/C=C/C(=O)O)[C@@H](O)[C@H](C)[C@@H](O)/C(C)=C/[C@H](C)C(=O)CCCC1CC(=O)NC(=O)C1,16.7%,–
